The full list was thinned out, with hits kept by preference.
Dicer inh: blocks human Dicer maturation of pre-miR-21; 47,000 tested, 6% active; z-score at 25 µM; AID 1347074; cat-ELCCA pre-miR-21 Dicer processing, chemiluminescence; hits give high values; Q9UPY3; in the data active means z-score above about 3, passing the limit was not always enough;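 further: higher signal means more uncleaved substrate so more Dicer inhibition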
Target sequence (Q9UPY3 whole entry, looked up): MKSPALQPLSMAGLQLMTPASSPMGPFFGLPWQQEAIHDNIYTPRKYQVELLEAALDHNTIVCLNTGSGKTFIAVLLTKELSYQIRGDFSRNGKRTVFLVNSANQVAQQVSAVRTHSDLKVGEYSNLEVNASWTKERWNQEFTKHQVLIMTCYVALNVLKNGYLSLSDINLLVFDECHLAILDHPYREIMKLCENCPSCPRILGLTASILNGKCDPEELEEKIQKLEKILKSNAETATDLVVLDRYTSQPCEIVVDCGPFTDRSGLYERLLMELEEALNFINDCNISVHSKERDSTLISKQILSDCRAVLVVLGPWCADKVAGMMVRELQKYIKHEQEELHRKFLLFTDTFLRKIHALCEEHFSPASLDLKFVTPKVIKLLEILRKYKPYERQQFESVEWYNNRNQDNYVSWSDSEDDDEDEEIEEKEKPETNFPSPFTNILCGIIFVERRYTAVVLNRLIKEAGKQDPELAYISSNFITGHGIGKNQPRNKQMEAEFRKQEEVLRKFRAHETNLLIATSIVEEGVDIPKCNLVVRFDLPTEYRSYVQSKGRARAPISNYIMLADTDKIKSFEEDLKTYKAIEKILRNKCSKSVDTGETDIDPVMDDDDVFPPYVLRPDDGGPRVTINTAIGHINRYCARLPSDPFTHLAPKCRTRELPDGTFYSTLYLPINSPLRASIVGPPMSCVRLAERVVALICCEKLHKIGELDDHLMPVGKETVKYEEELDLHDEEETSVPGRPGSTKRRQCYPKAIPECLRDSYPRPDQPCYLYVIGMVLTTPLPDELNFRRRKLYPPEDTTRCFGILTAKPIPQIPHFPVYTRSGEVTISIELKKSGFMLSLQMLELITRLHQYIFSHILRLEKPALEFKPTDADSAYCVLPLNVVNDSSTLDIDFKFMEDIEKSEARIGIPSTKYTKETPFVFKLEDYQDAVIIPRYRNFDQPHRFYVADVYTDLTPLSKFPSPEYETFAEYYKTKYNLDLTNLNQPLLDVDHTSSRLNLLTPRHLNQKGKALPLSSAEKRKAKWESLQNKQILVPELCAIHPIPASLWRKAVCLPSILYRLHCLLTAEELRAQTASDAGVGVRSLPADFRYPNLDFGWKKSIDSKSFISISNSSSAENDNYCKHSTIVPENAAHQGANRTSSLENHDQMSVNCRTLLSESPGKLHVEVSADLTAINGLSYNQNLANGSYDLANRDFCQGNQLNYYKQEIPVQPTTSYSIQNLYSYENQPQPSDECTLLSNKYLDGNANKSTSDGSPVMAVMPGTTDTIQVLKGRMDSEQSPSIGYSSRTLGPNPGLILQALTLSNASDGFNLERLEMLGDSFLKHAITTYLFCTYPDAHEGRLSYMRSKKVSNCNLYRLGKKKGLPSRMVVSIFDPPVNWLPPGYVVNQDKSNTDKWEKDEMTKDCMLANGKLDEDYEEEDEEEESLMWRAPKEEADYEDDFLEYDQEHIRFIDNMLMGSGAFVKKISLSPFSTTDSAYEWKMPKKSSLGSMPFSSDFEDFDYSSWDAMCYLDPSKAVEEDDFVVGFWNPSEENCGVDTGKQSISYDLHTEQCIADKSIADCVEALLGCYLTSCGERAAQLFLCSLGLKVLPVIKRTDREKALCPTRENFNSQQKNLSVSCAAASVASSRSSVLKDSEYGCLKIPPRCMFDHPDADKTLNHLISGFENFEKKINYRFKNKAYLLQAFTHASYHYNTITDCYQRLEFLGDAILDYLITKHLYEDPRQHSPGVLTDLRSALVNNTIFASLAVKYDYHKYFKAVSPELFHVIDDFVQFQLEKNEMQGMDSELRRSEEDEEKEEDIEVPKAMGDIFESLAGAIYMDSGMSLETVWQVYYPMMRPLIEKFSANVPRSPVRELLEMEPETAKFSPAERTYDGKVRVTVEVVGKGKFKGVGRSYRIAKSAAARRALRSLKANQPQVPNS
Of the large screens only hits and unclear results are named; the others gave an inactive call.

CC1=C(C(=O)OCC2CCCO2)C(c2cccc(O)c2)C2=C(CC(C)(C)CC2=O)N1 (centres undefined)	Dicer inh 3.1
CCOC(=O)c1sc2ncn(CC(=O)OCC(C)C)c(=O)c2c1C	none
COC(=O)C1=C(C)Nc2nc3ccccc3n2C1c1cccc(Cl)c1 (centres undefined)	none
C=CCN(CC=C)Cc1c(C)[nH]c2c(C)cccc2c1=O	none
Cc1nnc(N2C(=O)C(O)=C(C(=O)c3ccco3)C2c2ccc(Cl)cc2)s1 (centres undefined)	Dicer inh 4.2
COC(=O)c1ccc(Oc2nc3c(c(=O)n(C)c(=O)n3C)n2Cc2ccc(Br)cc2)cc1	none
CCCN1C(=O)C2(/C(=C(/O)c3ccccc3)C(=O)C(=O)N2CCN2CCOCC2)c2ccccc21 (centres undefined)	Dicer inh 4.7
CCCCCCCCc1ccc(C(=O)CCC(=O)O)cc1	none
CCOc1ccc(C2Nn3c(C)nnc3SC2C(=O)N(CC)CC)cc1 (centres undefined)	none
CCOC(=O)c1cnc(O/N=C/c2ccc(Cl)cc2Cl)nc1C(F)(F)F	none
Cn1cnc(S(=O)(=O)NCc2ccc3c(c2)OCO3)c1	none
CSc1ccc(C2C(C(=O)OCCOc3ccccc3)=C(C)NC3=C2C(=O)CC(C)(C)C3)cc1 (centres undefined)	none
COc1ccc(-c2[nH]ncc2/C=C/c2cc(C(F)(F)F)[nH]c(=O)n2)cc1	none
CC(C)Oc1ccc(C2Nc3ccccc3NC3=C2C(=O)CC(C)(C)C3)cc1 (centres undefined)	none
COc1ccc(C(=O)/C(C#N)=C/c2cc(C#Cc3ccccc3)cs2)cc1	none
CCOC(=O)CCCN1C(=O)c2cccc3cccc(c23)C1=O	Dicer inh 5.3
N#Cc1c2c(c(N3CCCCC3)n3c1nc1ccccc13)CCC2	none
CCN1CCN(c2nc3c(c(=O)n(C)c(=O)n3C)n2Cc2ccc(Cl)cc2)CC1	none
CCCCOC(=O)C1=C(C)NC2=C(C(=O)CC(C)(C)C2)C1c1ccc(OC)c(OC)c1 (centres undefined)	none
Cc1ccc(O)c(C(=O)NNC(=S)Nc2ccc(Cl)cc2)c1	Dicer inh 5.4
CC(C)CCSc1nc(N2CCCC2)c2c(c1C#N)CC(C)(C)OC2	Dicer inh 3.11
COCCCNS(=O)(=O)c1ccc(NS(=O)(=O)c2ccc(C)cc2)cc1	Dicer inh 4.7
O=C1CCC(=O)N1CC(=O)N1c2ccccc2Sc2ccccc21	none
CCOC(=O)Cc1nnc(NC(=O)Nc2ccccc2)s1	none
CCCCn1c(CCC(=O)O)ccc1-c1ccc(C)cc1	none
O=C(Nc1cccc(NC(=O)c2c(F)cccc2F)n1)c1c(F)cccc1F	none
CC(C)S(=O)(=O)c1csc(NC(=O)Nc2ccccc2Cl)c1	none
CCCCCN1C(=O)c2cccc3cccc(c23)C1=O	none
Cc1ccc(C2C3=C(CCCC3=O)Nc3ncnn32)cc1 (centres undefined)	none
C/C(=N\NC(=S)Nc1ccc(F)cc1)c1ccco1	none
COc1ccc(C2CC(=O)C3=C(C2)NC(C)=C(C(=O)OC2CCCC2)C3c2ccc(OC)cc2)cc1 (centres undefined)	none
Cc1cccc(Nc2n[nH]c(=S)s2)c1	none
O=C(O)C(Cc1ccccc1)N1C(=O)C2CCCCC2C1=O (centres undefined)	none
C=CCOC(=O)C1=C(C)NC2=C(C(=O)CC(C)(C)C2)C1c1cc(Cl)c(O)c(OC)c1 (centres undefined)	none
CN(CCOC(=O)c1cccs1)C(C)(C)C	none
COc1ccc2c(c1)-c1nc(NC(=O)c3ccco3)sc1CC2	Dicer inh 5
CCN(C(=S)Nc1c(C)cccc1Cl)c1ccccc1	none
Cc1cc(C)nc(SCC(=O)c2ccc(O)cc2O)n1	none
CCOc1ccc(C2Nc3ccc(C)cc3-c3cc(C)nn32)cc1 (centres undefined)	none
COc1ccc(C2Oc3ccccc3C=C2[N+](=O)[O-])cc1 (centres undefined)	none
O=C(CCn1nnc(-c2cccc(Cl)c2Cl)n1)N/N=C/c1ccccc1Cl	Dicer inh 3.2
Cc1ccc(C(C)C)c(OCc2nc3ccccc3n2C)c1	none
CN(C)c1nc(Oc2ccc(=O)n(C)n2)nc(N2CCOCC2)n1	none
Nc1nc2ccccc2n1Cc1ccccc1	none
CCCN1C(=O)C2(/C(=C(/O)c3ccc(F)cc3)C(=O)C(=O)N2CCN(C)C)c2ccccc21 (centres undefined)	none
O=C(NNc1ncccc1C(F)(F)F)c1cccc(C(F)(F)F)c1	none
CCOC(=O)NC(Nc1ccc(F)cc1F)(C(F)(F)F)C(F)(F)F	none
O=C1CC(Cc2ccccc2)C(=O)N1c1ccncc1 (centres undefined)	none
CCOC(=O)C1C2C=CC3(CN(c4ccc(CC)cc4)C(=O)C13)O2 (centres undefined)	none
CC(C)(C)NC(=S)Nc1cc(C(F)(F)F)cc(C(F)(F)F)c1	none
CCN(CC)c1ccc(Nc2nc(-c3cccnc3)cs2)cc1	none
O=C(Cn1nnc(N2CCOCC2)n1)NNC(=S)Nc1ccc(F)cc1F	none
CCCS(=O)(=O)c1c(S(=O)(=O)CCC)c2c(C)cccn2c1C(=O)OC	none
C=CCN1C(=O)/C(=C\c2ccccc2Cl)N=C1c1ccccc1	none
Cc1ccc2c(c1)-c1cc(C)nn1C(c1ccc(O)cc1O)N2 (centres undefined)	Dicer inh 3.7
O=C1C2C3C=CC(C3)C2C(=O)N1c1cccc(N2C(=O)C3C4C=CC(C4)C3C2=O)n1 (centres undefined)	none
O=C(CC1(O)C(=O)Nc2ccccc21)c1ccc(Br)cc1 (centres undefined)	none
CCOC(=O)CNC(=O)/C=C/c1cc(Br)c(OC)c(OC)c1	none
COc1ccc2[nH]c(=O)c(-c3noc(-c4ccncc4)n3)cc2c1	none
CC(C)Cn1c(NCc2ccco2)nc2c1c(=O)[nH]c(=O)n2C	Dicer inh 4.5
O=C(Nc1ccc(F)cc1)N1CCN(c2ccccc2F)CC1	none
O=C(Cc1ccc(Cl)cc1)n1cc(Cl)cn1	none
Cc1nnc(N2C(=O)c3oc4ccccc4c(=O)c3C2c2cccc(Oc3ccccc3)c2)s1 (centres undefined)	none
CC1=C(C(=O)OCCOc2ccccc2)C(c2ccccc2OC(C)C)C2=C(CC(C)(C)CC2=O)N1 (centres undefined)	none
COC(=O)C1=C(O)CSC1=Nc1ccc(F)cc1	Dicer inh 5.11
CCN1C(=O)C2(/C(=C(/O)c3ccc(C)cc3)C(=O)C(=O)N2CCCN(C)C)c2ccccc21 (centres undefined)	none
CC(C)c1nnc(NC(=O)CCCC(=O)O)s1	none
CC(Sc1nc2ncnc(N)c2[nH]1)C(=O)O (centres undefined)	none
Cc1cc(NC(=S)NN)ccc1Br	Dicer inh 4.1
COCCCN1C(=O)C(=O)/C(=C(/O)c2ccc(C)cc2)C1c1ccc(N(C)C)cc1 (centres undefined)	Dicer inh 3.2
c1ccc(NCc2ccc3c(c2)OCO3)cc1	none
CC1CN(Cc2c(O)ccc3c(=O)c(-c4ccccc4)coc23)CC(C)O1 (centres undefined)	none
Nc1ncnc(Nc2ccc(Oc3ccc(Cl)cc3)cc2)n1	none
COc1cccc(N2C(=O)C3C4c5ccccc5C(c5ccccc54)C3C2=O)c1 (centres undefined)	Dicer inh 3.7
CCCCCCNC(=O)NC(Cc1ccccc1)C(=O)O (centres undefined)	none
CC(=O)c1ccc(N2CCN(S(=O)(=O)c3c(C)noc3C)CC2)cc1	none
Cc1nn(-c2ccccc2)c2[nH]c3ccccc3c(=O)c12	none
COc1ccc([N+](=O)[O-])c(OC)c1C(=O)NCC1CC1	Dicer inh 4.9
CC(=O)n1cc(/C=C2/N=C(c3ccccc3)OC2=O)c2ccccc21	Dicer inh 3
Cc1[nH]c2[nH]n(-c3ccccc3)c(=O)c2c(=O)c1Cc1ccccc1Cl	none
FC(F)(F)c1cccc(CSc2ncc(C(F)(F)F)cc2C(F)(F)F)c1	Dicer inh 3
CCOC(=O)c1c(C)n(CCOc2ccccc2)c2c1cc(O)c1ccccc12	none
Oc1ccc2ccccc2c1N=Nc1cccc(Cl)c1	none
